According to PubChem BioAssay (NCATS):
Several values for one entry are separate records, joined by “and”; a condition that tells them apart may be missing. Equal entries are not always repeated. Inconclusive results are not listed. Activity calls are given as the source filed them. Unless noted, the call rests on the fitted dose curve; in most records, active means well fitted curve in either direction with a large enough effect (not every such curve was filed as active); inconclusive means small, poorly fitted or top-dose-only effect, or another doubt; inactive means flat fitted curve, though single readings scatter.

Experiments:
[1] = Stat Signaling Pathway (AID 446); conditions: ME-180 SIE beta-lactamase reporter, IL-6 stimulated, 5 h; series mostly up to 17.2 µM;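 further: ME-180 cervical cancer cells given 40 pM IL-6 alongside compound; SIE-controlled beta-lactamase reporter measured as 460/530 nm FRET emission ratio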
Summary of the method: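 Screening format detects activators and inhibitors alike: ME-180 SIE-bla cells stimulated at 40 pM IL-6 for 5 hrs with compound, then dual-emission beta-lactamase read at 405 nm excitation.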

[2] = target: Glucocorticoid receptor (Homo sapiens) (UniProt P04150); assay: GR-GFP Redistribution (AID 450;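 active means compounds whose dose series gives a full or clear partial fitted curve of increased nuclear translocation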; further: potency means the concentration at half of the fitted maximal effect); conditions: U2OS GR-GFP nuclear translocation, laser cytometry, 2 h
[3] = target: Glucocorticoid receptor (Homo sapiens) (UniProt P04150); assay: GR-EFC Redistribution (AID 451; calls by dose curve; further: potency means the concentration at half of the fitted maximal effect); conditions: CHO-K1 GR-EFC translocation, beta-gal luminescence, 2 h
Summary of the method: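 CHO-K1 cells stably expressing nuclear-localized β-gal enzyme acceptor and GR fused C-terminally to the enzyme donor fragment; ligand-driven nuclear translocation restores β-gal by complementation. Compounds titrated up to 46 uM final, 2 h at 37 °C; luminescence read.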

[4] = target: Mitogen-activated protein kinase 10 (Mus musculus) (UniProt Q61831); assay: JNK3 AlphaScreen Assay (AID 530); conditions: JNK3 lysate, c-Jun phosphorylation; series mostly up to 57.1 µM;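 further: kinase came from lysate of stimulated human HepG2 cells; signal reports phosphorylation of biotinylated GST-cJun 1-79 at Ser73 with 10 µM ATP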
Summary of the method: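 Inhibitors reduce antibody binding to phosphorylated biotin-cJun, lowering AlphaScreen luminescence. Lysates from HepG2 cells pre-activated by IL-1beta plus TNF-alpha supplied JNK3; compounds were titrated.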

[5] = target: 3',5'-cyclic-AMP phosphodiesterase 4B (Homo sapiens) (UniProt Q07343); assay: qHTS Assay for Inhibitors of PDE-IV (AID 607; active means well fitted activation curve with a large enough effect in the main read-out, with a control signal flat, not every such curve was filed as active); conditions: HEK293 ACTOne CNG channel cells, membrane potential fluorescence; series mostly up to 22.9 µM
Summary of the method: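 The readout is membrane depolarisation from a cAMP-sensing CNG channel, detected with a potential dye at ex 535/em 590. Cells were HEK293-derived (endogenous PDE-IV) at 1000 cells/well, titrated up to 22.9 uM final.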

[6] = Cell Viability - N2a (AID 540; active means well fitted curve in the direction sought with a large enough effect; an effect the other way counts as inactive or inconclusive; further: nearly all actives have a fitted effect of over 45% in size); conditions: N2a mouse neuroblastoma cell viability; series mostly up to 92.2 µM
Summary of the method: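 Luminescent ATP signal (CellTiter-Glo, 20 min at room temperature) served as the viability read-out after N2a cells were treated with compounds for 40 hours at 37 °C. Concentration-response data were fitted to the Hill equation for AC50.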

[7] = Cell Viability - NIH 3T3 (AID 541; active means well fitted curve in the direction sought with a large enough effect; an effect the other way counts as inactive or inconclusive; further: nearly all actives have a fitted effect of over 25% in size); conditions: NIH 3T3 cell viability, qHTS; series mostly up to 92.2 µM
Summary of the method: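 Luminescent ATP signal (CellTiter-Glo) served as the viability read-out after NIH 3T3 cells were exposed to compounds over a concentration range for 40 hr at 37 °C. Hill-equation modelling of concentration-response data gave AC50.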

[8] = Cell Viability - HUV-EC-C (AID 542; active means well fitted curve in the direction sought with a large enough effect; an effect the other way counts as inactive or inconclusive; further: nearly all actives have a fitted effect of over 35% in size); conditions: HUV-EC-C endothelial cell viability, qHTS; series mostly up to 92.2 µM
Summary of the method: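 qHTS cytotoxicity: HUV-EC-C, 1000 cells/well, 5 hr settle, compound 40 hr 37 °C, CellTiter-Glo, luminescence. AC50 via Hill equation.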

[9] = Cell Viability - H-4-II-E (AID 543; active means well fitted curve in the direction sought with a large enough effect; an effect the other way counts as inactive or inconclusive; further: nearly all actives have a fitted effect of over 35% in size); conditions: H-4-II-E rat hepatoma viability; series mostly up to 92.2 µM
Summary of the method: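 Luminescent ATP signal (CellTiter-Glo) served as the viability read-out, with cytotoxicity seen as a concentration-dependent ATP drop. Cells were treated for 40 hours in complete medium. AC50 values derive from Hill-equation modelling.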

[10] = Cell Viability - SH-SY5Y (AID 544; active means well fitted curve in the direction sought with a large enough effect; an effect the other way counts as inactive or inconclusive; further: nearly all actives have a fitted effect of over 55% in size); conditions: SH-SY5Y neuroblastoma cell viability; series mostly up to 92.2 µM
Summary of the method: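 Luminescent ATP read-out (CellTiter-Glo) measures loss of viable SH-SY5Y neuroblastoma cells after 40 hr compound exposure at 37 °C. AC50 values derive from standard Hill modelling of qHTS concentration-response data.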

[11] = Cell Viability - Renal Proximal Tubule (AID 545; active means well fitted curve in the direction sought with a large enough effect; an effect the other way counts as inactive or inconclusive; further: nearly all actives have a fitted effect of over 40% in size); conditions: renal proximal tubule cells viability, primary cells of rat origin; series mostly up to 91.7 µM
Summary of the method: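 In this qHTS format, normal rat kidney-derived proximal tubule cells in complete culture medium receive compound titrations, then sit 40 hours at 37 °C before luciferase-based ATP quantitation; potency is reported as AC50 from concentration-response curves.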

[12] = Cell Viability - Mesenchymal (AID 546; active means well fitted curve in the direction sought with a large enough effect; an effect the other way counts as inactive or inconclusive;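 further: cells exposed to compound for 40 hours before reading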); conditions: mesenchymal cells viability, qHTS; series mostly up to 91.7 µM
Summary of the method: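 Normal human renal glomerulus-derived kidney mesenchymal cells, 1000 per well in complete medium, were treated with compounds for 40 hr at 37 °C. Viability was read as intracellular ATP by CellTiter-Glo luminescence; AC50 values came from Hill-equation fits of qHTS concentration-response data.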

[13] = Cellular Toxicity (caspase-3) HepG2 (AID 654; active means well fitted curve in the direction sought with a large enough effect; an effect the other way counts as inactive or inconclusive;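 further: cells exposed to compound for 16 hours before reading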); conditions: HepG2 caspase-3 activation, luminescence, 0% = DMSO only, 100% = tamoxifen; series mostly up to 92.2 µM
Summary of the method: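 Cells plated 5 hr at 37 °C, compound added, incubated 16 hr at 37 °C. Caspase-Glo 3/7 reagent followed, 20 min at room temperature, then luminescence read. Activation scored as signal increase; AC50 from Hill fit.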

[14] = Cellular Toxicity (caspase-3) Jurkat (AID 655; active means well fitted curve in the direction sought with a large enough effect; an effect the other way counts as inactive or inconclusive;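 further: cells exposed to compound for 16 h at 37 °C before reading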); conditions: Jurkat caspase-3 activation, luminescence, DMSO = 0%, tamoxifen = 100%; series mostly up to 92.2 µM
Summary of the method: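 qHTS in human Jurkat T-cell leukemia line: 16 hr compound treatment at 37 °C, caspase-3/7 activity measured by Caspase-Glo luminescence. AC50 derived from Hill equation.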

[15] = Cellular Toxicity (caspase-3) HUV-EC-C (AID 656; active means well fitted curve in the direction sought with a large enough effect; an effect the other way counts as inactive or inconclusive); conditions: HUV-EC-C cells, caspase-3 activation (apoptosis), vehicle = 0, 100 µM tamoxifen = 100%; series mostly up to 92.2 µM
Summary of the method: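 Concentration-dependent caspase 3/7 induction was assessed in HUV-EC-C cells exposed for 16 hours. Data scaled between DMSO and tamoxifen (100 uM) controls.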

[16] = Cellular Toxicity (caspase-3) SHSY5Y (AID 657; active means well fitted curve in the direction sought with a large enough effect; an effect the other way counts as inactive or inconclusive;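 further: cells exposed to compound for 16 hours at 37 °C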); conditions: SH-SY5Y caspase-3 activation, DMSO zero, 10 µM staurosporine = 100%; series mostly up to 91.7 µM
Summary of the method: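 Readout: caspase-cleaved peptide-aminoluciferin substrate driving luciferase light in SH-SY5Y neuroblastoma cells after 16 h treatment. Response normalized to DMSO and 10 uM staurosporine controls.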

[17] = Cellular Toxicity (caspase-3) BJ (AID 658; active means well fitted curve in the direction sought with a large enough effect; an effect the other way counts as inactive or inconclusive); conditions: BJ fibroblasts, luminescence, normalized: DMSO 0%, staurosporine 100%; series mostly up to 91.7 µM
Summary of the method: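 Luminescent aminoluciferin-substrate cleavage reports caspase 3/7 activity in normal human BJ fibroblasts after 16 hr compound exposure at 37 °C. Normalized to DMSO (basal) and 10 uM staurosporine (100%); AC50 from Hill fit of concentration-response.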

[18] = Cellular Toxicity (caspase-3) MRC-5 (AID 659; active means well fitted curve in the direction sought with a large enough effect; an effect the other way counts as inactive or inconclusive); conditions: MRC-5 cells, luminescence, normalized: DMSO 0%, 10 µM staurosporine 100%; series mostly up to 91.7 µM
Summary of the method: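 Luminescence from caspase-cleaved aminoluciferin substrate (Caspase-Glo 3/7, 1 hr RT) reports caspase 3/7 activity in MRC-5 lung fibroblasts after 16 hr compound exposure. Normalized to DMSO basal and 10 uM staurosporine as 100%; AC50 from Hill fits.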

[19] = Cellular Toxicity (caspase-3) Mesangial (AID 660; active means well fitted curve in the direction sought with a large enough effect; an effect the other way counts as inactive or inconclusive;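 further: combined caspase 3 and 7 activity read by Caspase-Glo luminescence; cells exposed to compound for 16 h before the caspase read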); conditions: mesangial cells, normalized: DMSO 0%, 100 µM tamoxifen 100%; series mostly up to 91.7 µM
Summary of the method: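 Mesangial cells, 1000/well, 5 h settle at 37 °C; compound 16 h, 37 °C; Caspase-Glo 3/7 reagent 20 min RT; luminescence. Norm.: DMSO = 0%, tamoxifen 100 uM = 100%. AC50, Hill fit.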

[20] = Cellular Toxicity (caspase-3) SK-N-SH (AID 661; active means well fitted curve in the direction sought with a large enough effect; an effect the other way counts as inactive or inconclusive); conditions: SK-N-SH caspase-3 activation, qHTS, DMSO as zero, staurosporine as full; series mostly up to 91.7 µM
Summary of the method: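 Human neuroblastoma SK-N-SH, 1500 cells/well, 5 hr pre-incubation, then compound 16 hr, 37 °C. Caspase-Glo 3/7 reagent, 1 hr RT, luminescence. Norm. to DMSO/10 uM staurosporine; Hill-fit AC50.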

Measured: Potency

Sequence of 3',5'-cyclic-AMP phosphodiesterase 4B (Homo sapiens) (Q07343 whole entry, looked up): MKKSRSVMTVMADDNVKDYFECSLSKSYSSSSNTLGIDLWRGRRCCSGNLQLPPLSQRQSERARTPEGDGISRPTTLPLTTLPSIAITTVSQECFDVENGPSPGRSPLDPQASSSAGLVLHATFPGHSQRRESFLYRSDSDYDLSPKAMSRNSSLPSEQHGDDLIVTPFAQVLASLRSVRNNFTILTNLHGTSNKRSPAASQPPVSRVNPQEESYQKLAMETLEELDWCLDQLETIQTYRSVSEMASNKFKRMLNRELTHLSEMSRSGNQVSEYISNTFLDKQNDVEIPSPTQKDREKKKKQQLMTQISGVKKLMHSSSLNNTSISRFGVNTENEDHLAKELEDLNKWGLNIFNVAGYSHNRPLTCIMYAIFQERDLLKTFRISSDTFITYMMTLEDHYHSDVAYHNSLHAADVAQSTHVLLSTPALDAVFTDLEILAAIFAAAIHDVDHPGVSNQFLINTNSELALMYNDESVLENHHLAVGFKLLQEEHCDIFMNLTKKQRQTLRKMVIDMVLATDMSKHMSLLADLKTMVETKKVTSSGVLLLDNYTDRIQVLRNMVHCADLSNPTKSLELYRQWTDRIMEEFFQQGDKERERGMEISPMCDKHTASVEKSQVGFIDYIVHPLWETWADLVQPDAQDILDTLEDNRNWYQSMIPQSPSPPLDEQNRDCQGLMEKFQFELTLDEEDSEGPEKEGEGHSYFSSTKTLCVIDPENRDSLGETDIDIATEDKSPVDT
Sequence of Glucocorticoid receptor (Homo sapiens) (P04150 whole entry, looked up, the tested form may be a part): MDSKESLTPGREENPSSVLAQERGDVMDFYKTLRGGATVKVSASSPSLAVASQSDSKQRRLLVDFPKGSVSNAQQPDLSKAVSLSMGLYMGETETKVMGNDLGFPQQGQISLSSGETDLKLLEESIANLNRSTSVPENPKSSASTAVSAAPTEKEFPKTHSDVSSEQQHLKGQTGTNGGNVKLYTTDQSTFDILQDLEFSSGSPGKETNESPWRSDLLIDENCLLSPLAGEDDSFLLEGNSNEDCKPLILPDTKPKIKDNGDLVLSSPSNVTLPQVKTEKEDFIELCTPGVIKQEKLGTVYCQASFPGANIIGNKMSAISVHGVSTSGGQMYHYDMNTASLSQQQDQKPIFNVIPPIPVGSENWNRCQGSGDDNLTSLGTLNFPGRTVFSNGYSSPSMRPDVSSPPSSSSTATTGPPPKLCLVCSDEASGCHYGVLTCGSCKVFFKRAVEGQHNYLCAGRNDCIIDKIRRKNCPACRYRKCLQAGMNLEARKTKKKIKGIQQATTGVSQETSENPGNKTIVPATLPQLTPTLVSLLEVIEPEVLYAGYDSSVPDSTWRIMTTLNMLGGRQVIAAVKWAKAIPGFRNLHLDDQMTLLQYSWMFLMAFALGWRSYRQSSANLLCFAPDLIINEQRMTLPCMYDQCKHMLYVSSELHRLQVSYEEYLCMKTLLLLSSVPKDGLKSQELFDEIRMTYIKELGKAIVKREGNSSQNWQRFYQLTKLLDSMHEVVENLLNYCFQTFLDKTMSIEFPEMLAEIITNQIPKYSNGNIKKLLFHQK

Cc1cnc(NC(=O)C2=C(O)c3ccccc3S(=O)(=O)N2C)s1
inactive: [1] | [2] > 46 µM and > 20.6 µM | [3] > 46 µM | [4]

Cc1ccccc1C(OCCN(C)C)c1ccccc1 (centres undefined)
inactive: [1] | [2] > 20.6 µM

Nc1nc2ccc(OC(F)(F)F)cc2s1
inactive: [1] | [2] > 46 µM and > 20.6 µM | [3] > 46 µM and > 20.6 µM | [4] | [5]

CCOC(=O)C1=C[C@]2(CC)CCCN3CCc4c(n1c1ccccc41)[C@@H]32
inactive: [1] | [2] > 20.6 µM

Cc1ccc(N(CC2=NCCN2)c2cccc(O)c2)cc1
inactive: [1] | [2] > 46 µM and > 20.6 µM | [3] > 46 µM and > 20.6 µM | [4] | [5]

Cc1oncc1C(=O)Nc1ccc(C(F)(F)F)cc1
inactive: [1] | [2] > 46 µM and > 20.6 µM | [3] > 46 µM and > 20.6 µM | [4] | [5]

C[C@]12CCC(=O)C=C1CC[C@@H]1[C@@H]2[C@@H](O)C[C@@]2(C)[C@H]1CC[C@]2(O)C(=O)CO
inactive: [1]

Nc1ccc(S(=O)(=O)Nc2ccnn2-c2ccccc2)cc1
inactive: [1] | [2] > 46 µM and > 20.6 µM | [3] > 46 µM and > 20.6 µM | [4] | [5]

Clc1cccc(Cl)c1NC1=NCCN1
inactive: [1] | [2] > 46 µM and > 20.6 µM | [3] > 46 µM and > 20.6 µM | [4] | [5]

NS(=O)(=O)c1cc2c(cc1Cl)NC=NS2(=O)=O
not listed: [2] | [3]
inactive: all other assays above

COc1ccc2nc(S(=O)Cc3ncc(C)c(OC)c3C)[nH]c2c1 (centres undefined)
inactive: [1] | [4] | [5]

NC(=O)c1ccc(-c2nc(-c3ccc4c(c3)OCO4)c(-c3ccccn3)[nH]2)cc1
inactive: [2] > 46 µM | [3] > 46 µM | [4]

CC(C)(Sc1ccc(CCN(CCCCC2CCCCC2)C(=O)NC2CCCCC2)cc1)C(=O)O
inactive: [2] > 46 µM | [3] > 46 µM | [4] | [5]

NCCc1ccc(O)c(O)c1
inactive: [1] | [4] | [5]

NNCCc1ccccc1
inactive: [1] | [2] > 46 µM and > 20.6 µM | [3] > 46 µM and > 20.6 µM | [4] | [5]

O=c1n(CCCN2CCN(c3cccc(Cl)c3)CC2)nc2ccccn12
inactive: [1] | [4] | [5]

N[C@@H]1CONC1=O
inactive: [1] | [2] > 46 µM and > 20.6 µM | [3] > 46 µM and > 20.6 µM | [4] | [5]

CCC(C)(C)C(=O)O[C@H]1C[C@@H](C)C=C2C=C[C@H](C)[C@H](CC[C@@H]3C[C@@H](O)CC(=O)O3)[C@H]21
inactive: [2] > 46 µM | [3] > 46 µM | [4]

CNC[C@H](O)c1cccc(O)c1
inactive: [1] | [4] | [5]

O=C1CCc2cc(OCCCCc3nnnn3C3CCCCC3)ccc2N1
inactive: [1] | [2] > 46 µM and > 20.6 µM | [3] > 46 µM | [4] | [5]

O=NN(CCCl)C(=O)NCCCl
inactive: [2] > 46 µM | [3] > 46 µM | [4] | [5]

Cc1ccc2c(c1)C(=O)[C@@]1(O)CCN(c3ccccc3)C1=N2
inactive: [2] > 46 µM | [3] > 46 µM | [4] | [5]

CCCCNc1cc(C(=O)O)cc(S(N)(=O)=O)c1Oc1ccccc1
inactive: [1] | [4] | [5]

CCN(c1ccccc1)c1cc(NC)[n+](C)c(C)n1
inactive: [2] > 46 µM | [3] > 46 µM | [4] | [5]

Cc1cn[nH]c1
inactive: [1] | [2] > 46 µM | [3] > 46 µM | [5]

Cc1cc2c(C(C)C)c(O)c(O)c(C=O)c2c(O)c1-c1c(C)cc2c(C(C)C)c(O)c(O)c(C=O)c2c1O
inactive: [2] > 20.6 µM and > 46 µM | [3] > 20.6 µM and > 46 µM | [5]

CC(C)C[C@H](NC(=O)[C@@H](O)[C@H](N)Cc1ccccc1)C(=O)O
inactive: [2] > 46 µM | [3] > 46 µM | [4]

CCOC(=O)N1CCC(=C2c3ccc(Cl)cc3CCc3cccnc32)CC1
inactive: [2] > 46 µM and > 20.6 µM | [3] > 46 µM | [4] | [5]

C1COC(NC(C2CC2)C2CC2)=N1
inactive: [1] | [4] | [5]

Cc1[nH]c(=O)c(C#N)cc1-c1ccncc1
inactive: [1] | [4] | [5]

N=c1nc(N2CCCCC2)cc(N)n1O
inactive: [1] | [2] > 46 µM and > 20.6 µM | [3] > 46 µM and > 20.6 µM | [4] | [5]
